High-throughput results from PubChem.
LDHA block – qHTS assay for inhibitors of human lactate dehydrogenase. purified LDHA, NADH/diaphorase-resazurin fluorescence; hits give low values. AID 1347041, 2019. L-lactate dehydrogenase A chain (Homo sapiens), P00338. 480,000 compounds, 0.15% hits. activity change, % (values are at about 110 or 230 µM); in the data active means activity change below about -30%; inconclusive means mostly about -25% to -30%;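 further: plate controls were DMSO wells for no effect and wells without enzyme for full effect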
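Enzyme activity of human lactate dehydrogenase 5 (2 nM; 0.06 mM NADH, 0.2 mM pyruvate, 5 min, RT) is measured via a resazurin/diaphorase fluorescence readout of residual NADH.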
Menin-MLL TR inh – qHTS Assay for Inhibitors Targeting the Menin-MLL Interaction in MLL Related Leukemias: Competition With Texas Red Labeled MLL-derived Mutant Peptide; Menin + Texas Red MLL mutant peptide, fluorescence polarization; 270,000 compounds, 0.23% hits; Potency, µM (series often up to 61.6 µM), inactives show at the top dose FP activity change, negative = inhibition, actives largely listed as inhibitors; O00255; AID 1768, 2009; active means well fitted inhibition curve with a large enough effect in the polarisation, with a control signal flat, not every such curve was filed as active; inconclusive means small, poorly fitted or top-dose-only effect, or effect the other way, or a change in a side signal; inactive means no such curve, though single readings can be large or run the other way; the % refers to the polarisation; further: potency means the concentration at half of the fitted maximal effect; % of control where 0% means no effect
pAkt inh – HTS Assay for Inhibitors of Akt Phophorylation: Primary Screen; Neuro2A IGF-stimulated pAkt S473 HTRF, 20 min; hits give low values; activity change, % for hits at 50 µM; 360,000 compounds, 0.32% hits; AID 651550, 2012; in the data active means activity change below about -80%; inconclusive means mostly about -51% to -80%; further: on the % scale 0 is the no-effect control and ±100 the full control effect
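Neuro2A cells in DMEM with 0.5% FBS, overnight at 37 deg C, given compound at single 50 µM final, then IGF (6 nM final) for 20 min at 37 deg C. Lysed; phospho-Akt Ser473 by HTRF after 24 h, 665/615 ratio.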
MLL CXXC-DNA inh – qHTS Fluorescence Polarization Assay for Inhibitors of MLL CXXC domain - DNA interaction; Histone-lysine N-methyltransferase 2A (Homo sapiens), Q03164; Potency, µM (titrated, usually from 115 µM), without a hit: at the top dose activity change, negative = inhibition, hits mostly inhibitors; MLL-CXXC / FITC-HOXA9 DNA fluorescence polarization; 290,000 compounds, 0.037% hits; active means well fitted inhibition curve with a large enough effect in the polarisation, with a control signal flat, not every such curve was filed as active; inconclusive means small, poorly fitted or top-dose-only effect, or effect the other way, or a change in a side signal; inactive means no such curve, though single readings can be large or run the other way; the % refers to the polarisation; further: potency means the concentration at half of the fitted maximal effect
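Steps: dispense CXXC domain solution (7 uM) → pin compounds or unlabeled HOX-A9 DNA control → 5 min ambient → add FLSN-HOX-A9 solution (50 nM) → spin → 30 min ambient → fluorescence polarization. Tris pH 7.5/NaCl/DTT/BSA buffer.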
mIDH1 inhibitor – qHTS for Inhibitors of mutant isocitrate dehydrogenase 1 (IDH1): qHTS; Potency, µM (top dose mostly 76.6 µM), for the others: at the highest dose activity change, negative = inhibition, usual class: inhibitors; Isocitrate dehydrogenase [NADP] cytoplasmic (Homo sapiens), O75874; 390,000 compounds, 0.093% hits; IDH1-R132H enzyme, NADPH consumption, diaphorase/resazurin fluorescence; active means well fitted inhibition curve with a large enough effect; inconclusive means small, poorly fitted or top-dose-only effect; inactive means no such curve, though single readings can be large or run the other way; further: potency means the concentration at half of the fitted maximal effect; on the % scale 0 is the no-effect control and ±100 the full control effect; nearly all actives have a fitted effect of over 65% in size
Target sequence (O75874 whole entry R132H, stated change not applied): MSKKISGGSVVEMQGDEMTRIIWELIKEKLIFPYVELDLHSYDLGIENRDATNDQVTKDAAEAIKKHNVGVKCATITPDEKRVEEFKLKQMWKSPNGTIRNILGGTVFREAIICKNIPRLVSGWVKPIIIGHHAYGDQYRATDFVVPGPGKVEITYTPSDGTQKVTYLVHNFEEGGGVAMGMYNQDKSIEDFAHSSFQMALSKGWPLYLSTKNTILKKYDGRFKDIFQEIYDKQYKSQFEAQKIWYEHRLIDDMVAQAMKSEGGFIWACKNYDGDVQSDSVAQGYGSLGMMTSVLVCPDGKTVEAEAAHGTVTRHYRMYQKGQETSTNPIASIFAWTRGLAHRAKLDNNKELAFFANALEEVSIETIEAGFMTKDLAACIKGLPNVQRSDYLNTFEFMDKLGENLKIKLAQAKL
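IDH1-R132H (0.5 ug/mL) preincubated 30 min with compound, then NADPH (0.016 mM) and alpha-KG (2 mM) added; 80 min at RT, pH 7.5. Remaining NADPH coupled via diaphorase/resazurin to fluorescence (540/590 nm); concentration-response curves normalized to no-enzyme control.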
Menin-MLL FL inh – qHTS Assay for Inhibitors Targeting the Menin-MLL Interaction in MLL Related Leukemias: Competition With Fluorescein Labeled MLL-derived Peptide | Fluorescence polarization, fluorescein-MLL peptide displacement from menin | FP activity change, % at 61.4 µM | 290,000 tested, under 10 active; active means well fitted curve in the direction sought with a large enough effect in the polarisation, not every such curve was filed as active; inconclusive means small, poorly fitted or top-dose-only effect, or effect the other way, or a change in a side signal; inactive means no such curve, though single readings can be large or run the other way; the % refers to the polarisation; further: % of control where 0% means no effect
Numbers without * were called inactive; i = inactive; ? = inconclusive; · = no result shown. Only some compounds are listed: those with a hit (about 0.54% of all), similar ones and a draw of the others.

SMILES | LDHA block | Menin-MLL TR inh | pAkt inh | MLL CXXC-DNA inh | mIDH1 inhibitor | Menin-MLL FL inh
CCCCc1c(O)nc(SCC(=O)N2CCOCC2)n(-c2ccccc2C)c1=O | 0.6 | 0.3% | -113.3%* | -13.2% | 4.8% | 0.1
CCOC(=O)N1CCN(C(=O)CN(Cc2ccc(Cl)cc2)S(=O)(=O)c2ccccc2)CC1 | -2.6 | -10.9% | -103.3%* | -12.4% | 4.4% | -1.8
COc1ccc(-c2cc(=O)c3c(O)cc(O[C@H]4OC(COC5OC(C)C(O)C(O)[C@H]5O)C(O)C(O)C4O)cc3o2)cc1O (some centres not stated) | · | 25.1µM* | · | 11.8% | · | 1.4
CCCCn1c(SCC(=O)Nc2nnc(C)s2)nnc1-c1ccncc1 | -0.4 | ? | i | ? | 6.8% | 1.7
CCOC(=O)C1=C(N)Oc2c(oc(CO)cc2=O)C1c1c(F)cccc1Cl (configuration not stated) | -2.6 | 5.4% | -108.9%* | -6.0% | 7.2% | 6.5
CNC(=O)c1ccc(-c2nc(CN3CCN(C(=O)Nc4ccc(C)cc4)CC3)c(C)o2)cc1 | 4.4 | · | · | · | · | ·
N#CC(C#N)C(c1ccsc1)c1c(-c2ccccc2)[nH][nH]c1=O (configuration not stated) | 6.2 | 8.4% | -107.9%* | 2.8% | 6.9% | 0.1
COC(=O)c1ccc(NC(=O)CNCc2ccncc2)cc1 | -30.3* | -11.7% | i | 0.7% | 2.5% | 6.7
CCN(CC)CCCN1C(=O)C(O)=C(C(=O)c2cc3cccc(OC)c3o2)C1c1ccncc1 (configuration not stated) | 2.7 | 20.2% | -89.8%* | -4.9% | 0.2% | 4.2
O=C(Nc1nc(-c2ccc3ccccc3c2)cs1)C1CCN(S(=O)(=O)c2cccs2)CC1 | -30.5* | -22.8% | i | -8.7% | -1.8% | 4.2
CCOc1c(Cl)cc(Cl)cc1CNCc1cccnc1 | -8.3 | · | · | · | · | ·
CCCn1cnc2nc(CSc3ccccc3NC(=O)c3ccccc3C)cc(=O)n21 | 0.5 | · | · | · | · | ·
CC(C)NCCCOc1ccc(C(C)(C)c2ccccc2)cc1 | -31.7* | -20.0% | i | 27.0% | 2.3% | 0.3
CCOC(=O)c1nnc(-c2ccccc2)nc1Oc1ccc(Cl)cc1 | -3.8 | 10.4% | -119.3%* | 0.4% | 6.3% | -2.5
COCCNC(=O)C1CCN(S(=O)(=O)N2CCC3(CC2)OCCO3)CC1 | -5.1 | ? | -81.8%* | -1.3% | 0.0% | -3.4
Nc1nnnn1/N=C/c1cc(Br)ccc1O | -46.9* | · | i | · | 8.3% | ·
CC1(C(=O)OCc2cc(=O)oc3cc4c(cc23)CCC4)CC1(Cl)Cl (configuration not stated) | -5.5 | · | · | · | · | ·
CCOC(=O)C1C(=O)CC(C)(O)C(C(=O)OCC)C1c1cccs1 (configuration not stated) | 0.0 | 2.8% | -108.6%* | -5.0% | 1.0% | 2.3
CC(C)c1cccc(C(C)C)c1NC(=O)C1CC=CCC1 (configuration not stated) | -31.8* | · | · | · | · | ·
Cc1ccc(CC(=O)N(Cc2nc(-c3ccccc3)no2)C2CCCCC2)cc1 | 1.1 | · | · | · | · | ·
O=C(Nc1ccccc1F)Nc1ncc(Cl)cc1Cl | 0.5 | · | · | · | · | ·
Cc1ccc(S(=O)(=O)N2CCN(C(=O)CN3CCCC3)C2)cc1 | -3.0 | 9.2% | i | 2.8% | 12.4% | -0.7
Cc1cccc(OCCOC(=O)Cn2cnc3c2c(=O)n(C)c(=O)n3C)c1 | -10.1 | · | · | · | · | ·
COc1ccc(S(=O)(=O)N(C)CC(=O)NC2CCCC2)cc1Cl | -1.7 | 7.8% | -110.1%* | 5.6% | 3.0% | -3.4
Cc1ccccc1C(=O)N1CCC(C(=O)N(CC(C)C)c2c(N)n(CC(C)C)c(=O)[nH]c2=O)CC1 | 0.6 | · | i | · | 3.2% | ·
